PubChem BioAssay (EPA / NIEHS)
Inconclusive results are not listed. The source made the active and inactive calls. The calls were made as follows, unless noted: active = hit-call score of the fitted dose curve at least 0.9, where 1 is the maximum; inactive = score below 0.9.

How the values were obtained:
[1] = target: Oxysterols receptor LXR-alpha (Homo sapiens) (UniProt Q13133); experiment: ATG_LXRa_TRANS: Attagene TRANS-FACTORIAL HepG2 Assay for human Liver X Receptor alpha (LXRa) (AID 2282980; active = hit-call score of the fitted dose curve at least 0.9, where 1 is the maximum); conditions: HepG2 Attagene TRANS reporter, LXRa transactivation
Sequence of Oxysterols receptor LXR-alpha (Homo sapiens) (Q13133 whole entry, looked up, the tested form may be a part): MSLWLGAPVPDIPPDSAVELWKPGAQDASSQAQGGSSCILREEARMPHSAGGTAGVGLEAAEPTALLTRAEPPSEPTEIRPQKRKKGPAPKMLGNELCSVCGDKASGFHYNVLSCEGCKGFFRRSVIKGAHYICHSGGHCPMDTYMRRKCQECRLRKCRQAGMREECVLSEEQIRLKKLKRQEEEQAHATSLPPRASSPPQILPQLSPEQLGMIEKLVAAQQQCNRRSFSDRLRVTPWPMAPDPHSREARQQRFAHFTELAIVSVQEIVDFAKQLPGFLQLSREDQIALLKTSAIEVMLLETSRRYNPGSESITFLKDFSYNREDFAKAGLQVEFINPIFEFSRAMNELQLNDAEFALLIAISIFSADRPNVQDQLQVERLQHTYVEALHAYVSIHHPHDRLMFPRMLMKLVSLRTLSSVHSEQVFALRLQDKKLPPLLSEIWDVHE
Method in brief: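 In this multiplexed TRANS system, compounds act on HepG2 cells carrying GAL4-UAS reporter units and a receptor-GAL4 fusion for 24 h. Induced reporter RNA is amplified, fluorescently labelled and sized by capillary electrophoresis, with DMSO as baseline.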

[2] = target: Oxysterols receptor LXR-beta (Homo sapiens) (UniProt P55055); experiment: ATG_LXRb_TRANS: Attagene TRANS-FACTORIAL HepG2 Assay for human Liver X Receptor beta (LXRb) (AID 2282981; active = hit-call score of the fitted dose curve at least 0.9, where 1 is the maximum); conditions: HepG2 Attagene TRANS GAL4-LXRb reporter, mRNA
Sequence of Oxysterols receptor LXR-beta (Homo sapiens) (P55055 whole entry, looked up, the tested form may be a part): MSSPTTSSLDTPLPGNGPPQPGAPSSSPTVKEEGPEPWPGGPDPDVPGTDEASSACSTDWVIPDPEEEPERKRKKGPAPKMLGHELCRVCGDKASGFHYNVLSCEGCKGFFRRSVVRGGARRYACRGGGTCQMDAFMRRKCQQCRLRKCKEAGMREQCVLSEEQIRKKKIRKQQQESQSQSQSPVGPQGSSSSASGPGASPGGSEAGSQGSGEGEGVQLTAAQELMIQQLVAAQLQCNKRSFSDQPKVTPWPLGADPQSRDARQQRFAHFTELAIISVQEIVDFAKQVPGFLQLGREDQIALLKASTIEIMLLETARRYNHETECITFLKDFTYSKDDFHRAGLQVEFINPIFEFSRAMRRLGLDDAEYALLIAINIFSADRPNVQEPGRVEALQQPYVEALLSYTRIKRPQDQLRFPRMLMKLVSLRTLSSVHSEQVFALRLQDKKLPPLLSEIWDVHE
Method in brief: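 Measures induction of a Gal4-driven reporter transcript in HepG2 cells expressing an exogenous LXRb-Gal4 fusion. Cells are exposed to compound for 24 h before RNA isolation and RT-PCR with capillary electrophoresis detection.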

[3] = ATG_M_32_TRANS: Attagene TRANS-FACTORIAL HepG2 Assay for M32 Transcription Factor (Internal Marker) (AID 2282984; active = hit-call score of the fitted dose curve at least 0.9, where 1 is the maximum;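 also: transcript level of a background control reporter unit measured by RT-PCR and capillary electrophoresis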); conditions: HepG2 Attagene TRANS M32 internal marker reporter
Method in brief: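 After 24 h dosing of transfected HepG2 cells, total RNA was reverse-transcribed, reporter sequences PCR-amplified, 6-FAM labelled by primer extension and HpaI-digested before capillary electrophoresis. Signal increase over DMSO was fitted.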

[4] = target: Transcriptional activator Myb (Homo sapiens) (UniProt P10242); experiment: ATG_Myb_CIS: Attagene CIS-FACTORIAL HepG2 Assay for human Myeloblastosis (Myb) Proto-Oncogene Transcription Factor (AID 2282986); conditions: HepG2 Attagene CIS-FACTORIAL Myb reporter transcription; actives raise or lower the signal
Sequence of Transcriptional activator Myb (Homo sapiens) (P10242 whole entry, looked up): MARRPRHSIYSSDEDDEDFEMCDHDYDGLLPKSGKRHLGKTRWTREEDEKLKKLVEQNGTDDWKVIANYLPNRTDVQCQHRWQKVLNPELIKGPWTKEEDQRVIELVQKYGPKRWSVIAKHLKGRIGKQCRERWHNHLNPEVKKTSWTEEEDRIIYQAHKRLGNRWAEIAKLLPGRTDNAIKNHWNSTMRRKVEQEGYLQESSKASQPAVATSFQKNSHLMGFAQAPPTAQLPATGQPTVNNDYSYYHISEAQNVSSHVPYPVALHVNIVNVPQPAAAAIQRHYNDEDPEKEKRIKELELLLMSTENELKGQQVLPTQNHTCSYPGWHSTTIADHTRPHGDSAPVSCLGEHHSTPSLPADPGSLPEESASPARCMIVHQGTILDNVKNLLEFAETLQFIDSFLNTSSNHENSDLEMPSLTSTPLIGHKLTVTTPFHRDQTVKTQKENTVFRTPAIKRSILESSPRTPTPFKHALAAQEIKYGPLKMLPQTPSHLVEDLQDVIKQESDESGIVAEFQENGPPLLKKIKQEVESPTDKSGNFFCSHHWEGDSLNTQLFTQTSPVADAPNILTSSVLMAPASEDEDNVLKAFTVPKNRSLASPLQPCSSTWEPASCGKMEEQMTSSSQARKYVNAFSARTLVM
Method in brief: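 In this HepG2 transient-transfection format, cis-regulated reporter mRNA is quantified 24 h post-dosing by RT-PCR with capillary electrophoresis, fitted bidirectionally to DMSO baseline.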

[5] = target: Nuclear respiratory factor 1 (Homo sapiens) (UniProt Q16656); experiment: ATG_NRF1_CIS: Attagene CIS-FACTORIAL HepG2 Assay for human Nuclear Respiratory Factor 1 (NRF1) Orphan Gene (AID 2282987); conditions: HepG2 NRF1 cis-element reporter, Attagene multiplex; actives raise or lower the signal
Sequence of Nuclear respiratory factor 1 (Homo sapiens) (Q16656 whole entry, looked up): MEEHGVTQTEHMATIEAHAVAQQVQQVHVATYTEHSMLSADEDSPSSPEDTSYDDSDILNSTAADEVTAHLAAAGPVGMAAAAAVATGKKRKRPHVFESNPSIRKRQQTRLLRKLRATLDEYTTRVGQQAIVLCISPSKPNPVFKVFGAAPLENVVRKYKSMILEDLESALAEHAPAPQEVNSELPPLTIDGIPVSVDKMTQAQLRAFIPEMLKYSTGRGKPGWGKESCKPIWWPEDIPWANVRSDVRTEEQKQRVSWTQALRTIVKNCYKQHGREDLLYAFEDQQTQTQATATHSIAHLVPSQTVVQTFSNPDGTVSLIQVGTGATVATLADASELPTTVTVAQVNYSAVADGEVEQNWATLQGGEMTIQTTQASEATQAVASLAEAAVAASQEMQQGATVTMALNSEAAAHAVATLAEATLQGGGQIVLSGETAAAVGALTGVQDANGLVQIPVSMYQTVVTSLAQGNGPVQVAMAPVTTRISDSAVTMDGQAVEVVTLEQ
Method in brief: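 Using DMSO as baseline, gain- or loss-of-signal was fitted for reporter mRNA levels in HepG2 cells transiently transfected with cis-regulated reporter units. Samples were taken 24 h after dosing and read by RT-PCR with capillary electrophoresis.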

[6] = ATG_NFI_CIS: Attagene CIS-FACTORIAL HepG2 Assay for human Nuclear Factor I (NFI) (AID 2282989); conditions: HepG2 cis-regulatory reporter, NFI response element transcription; actives raise or lower the signal
Method in brief: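 Read-out: reporter mRNA via RT-PCR plus capillary electrophoresis with fluorescence detection. Transiently transfected HepG2 (endogenous TF activity on cis promoters), 24 h compound exposure; gain or loss of signal fitted against DMSO.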

[7] = target: Myc proto-oncogene protein (Homo sapiens) (UniProt P01106); experiment: ATG_Myc_CIS: Attagene CIS-FACTORIAL HepG2 Assay for human Myelocytomatosis (Myc) Proto-Oncogene Transcription Factor (AID 2282990); conditions: HepG2, Attagene cis-reporter transcription factor activity; actives raise or lower the signal
Sequence of Myc proto-oncogene protein (Homo sapiens) (P01106 whole entry, looked up): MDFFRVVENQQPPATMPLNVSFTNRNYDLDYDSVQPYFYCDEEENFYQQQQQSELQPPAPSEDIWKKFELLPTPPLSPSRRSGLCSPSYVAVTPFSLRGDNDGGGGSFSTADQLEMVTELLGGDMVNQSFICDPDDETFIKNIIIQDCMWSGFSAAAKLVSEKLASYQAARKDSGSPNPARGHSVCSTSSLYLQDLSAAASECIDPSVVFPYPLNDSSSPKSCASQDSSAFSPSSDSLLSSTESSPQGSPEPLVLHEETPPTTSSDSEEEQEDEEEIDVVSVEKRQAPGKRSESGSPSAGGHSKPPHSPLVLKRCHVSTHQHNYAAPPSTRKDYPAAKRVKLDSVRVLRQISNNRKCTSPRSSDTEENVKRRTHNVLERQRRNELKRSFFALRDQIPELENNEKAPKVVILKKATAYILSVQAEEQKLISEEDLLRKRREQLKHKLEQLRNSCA
Method in brief: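 DMSO-normalised, bidirectionally fitted reporter mRNA signal. HepG2 cells transfected with cis reporter constructs, treated 24 h; transcripts detected by RT-PCR, 6-FAM primer extension and CE.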

[8] = ATG_NF_kB_CIS: Attagene CIS-FACTORIAL HepG2 Assay for human Nuclear Factor Kappa B (NF-kB) (AID 2282991); conditions: HepG2 Attagene cis-factorial NF-kB reporter mRNA; actives raise or lower the signal
Method in brief: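 Endpoint from a 52-component multiplexed HepG2 reporter panel: cis-regulated transcription units transiently transfected, 24 h dosing, reporter mRNA quantified by RT-PCR and capillary electrophoresis, scored as increase or decrease against DMSO.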

[9] = ATG_NRF2_ARE_CIS: Attagene CIS-FACTORIAL HepG2 Assay for human Nuclear Factor Erythroid 2 Related Factor 2 (NFR2) response to Antioxidant Response Elements (ARE) (AID 2282992); conditions: HepG2 Attagene ARE/NRF2 reporter, transcription factor activity; actives raise or lower the signal;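 as to AC50: reporter mRNA level measured by RT-PCR and capillary electrophoresis fluorescence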
Method in brief: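 Readout: reporter mRNA quantified by RT-PCR plus FAM-labelled primer extension, HpaI digestion and capillary electrophoresis, 24 h after dosing transfected HepG2 cells. Gain or loss of signal is fitted bidirectionally against DMSO baseline.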

[10] = ATG_Oct_MLP_CIS: Attagene CIS-FACTORIAL HepG2 Assay for human Octamer-Binding Transcription Factor (Oct) (AID 2282993); conditions: HepG2 Attagene cis-factorial Oct reporter, mRNA; actives raise or lower the signal
Method in brief: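 Read-out: reporter mRNA via RT-PCR plus capillary electrophoresis of 6-FAM-labelled fragments. Transiently transfected HepG2, 24 h exposure, endogenous TF activity on cis elements. Gain or loss of signal fitted relative to DMSO.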

[11] = ATG_M_06_TRANS: Attagene TRANS-FACTORIAL HepG2 Assay for M06 Transcription Factor (Internal Marker) (AID 2282983; active = hit-call score of the fitted dose curve at least 0.9, where 1 is the maximum); conditions: HepG2 Attagene TRANS M06 internal marker reporter
Method in brief: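 Multi-reporter-transfected HepG2, 24 h treatment; reporter transcripts quantified via RT-PCR, primer-extension labelling and CE. DMSO-normalized gain-of-signal fit.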

[12] = target: Cellular tumor antigen p53 (Homo sapiens) (UniProt P04637); experiment: ATG_p53_CIS: Attagene CIS-FACTORIAL HepG2 Assay for human p53 Transcription Factor (AID 2282994); conditions: HepG2 p53 cis-element reporter, Attagene mRNA; actives raise or lower the signal
Sequence of Cellular tumor antigen p53 (Homo sapiens) (P04637 whole entry, looked up): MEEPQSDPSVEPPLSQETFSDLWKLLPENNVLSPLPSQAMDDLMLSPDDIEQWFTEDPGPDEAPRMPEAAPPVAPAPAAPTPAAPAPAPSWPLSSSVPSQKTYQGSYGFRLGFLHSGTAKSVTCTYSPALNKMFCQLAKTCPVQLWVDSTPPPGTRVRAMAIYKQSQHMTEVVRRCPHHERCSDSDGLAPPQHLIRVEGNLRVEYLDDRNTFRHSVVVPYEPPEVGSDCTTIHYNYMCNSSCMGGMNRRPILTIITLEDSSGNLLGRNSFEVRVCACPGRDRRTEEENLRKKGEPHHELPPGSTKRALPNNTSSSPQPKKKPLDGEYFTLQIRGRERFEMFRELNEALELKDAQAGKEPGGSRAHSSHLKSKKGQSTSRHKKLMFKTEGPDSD
Method in brief: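 Read-out: reporter mRNA by RT-PCR plus capillary electrophoresis with fluorescence detection. Human HepG2 liver cells carried transfected multi-reporter cis-element constructs, dosed 24 h. Gain or loss of signal fitted bidirectionally against DMSO control.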

[13] = target: Nuclear receptor subfamily 4 group A member 2 (Homo sapiens) (UniProt P43354); experiment: ATG_NURR1_TRANS: Attagene TRANS-FACTORIAL HepG2 Assay for human Nuclear Receptor Related Protein 1 (NURR1) (AID 2282985; active = hit-call score of the fitted dose curve at least 0.9, where 1 is the maximum); conditions: HepG2 Attagene TRANS reporter, mRNA readout
Sequence of Nuclear receptor subfamily 4 group A member 2 (Homo sapiens) (P43354 whole entry, looked up, the tested form may be a part): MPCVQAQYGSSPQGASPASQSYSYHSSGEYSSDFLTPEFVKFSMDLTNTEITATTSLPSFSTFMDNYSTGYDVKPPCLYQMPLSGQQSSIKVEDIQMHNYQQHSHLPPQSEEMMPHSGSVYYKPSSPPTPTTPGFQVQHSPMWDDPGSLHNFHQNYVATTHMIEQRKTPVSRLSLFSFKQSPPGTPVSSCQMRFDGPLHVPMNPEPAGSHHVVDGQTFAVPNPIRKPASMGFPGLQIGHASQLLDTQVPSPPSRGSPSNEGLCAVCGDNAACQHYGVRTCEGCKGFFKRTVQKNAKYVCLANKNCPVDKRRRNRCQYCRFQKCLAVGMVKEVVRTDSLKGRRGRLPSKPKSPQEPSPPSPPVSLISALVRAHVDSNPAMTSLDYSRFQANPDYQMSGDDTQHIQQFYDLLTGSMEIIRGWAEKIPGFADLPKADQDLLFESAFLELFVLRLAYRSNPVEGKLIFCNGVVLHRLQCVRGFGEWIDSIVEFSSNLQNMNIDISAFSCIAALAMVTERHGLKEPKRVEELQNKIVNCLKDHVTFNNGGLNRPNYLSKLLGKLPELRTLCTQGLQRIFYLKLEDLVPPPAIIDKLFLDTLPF
Method in brief: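 Chimeric NR-Gal4 fusion activity measured in HepG2 after 24 h treatment. Reporter transcripts detected by RT-PCR and capillary electrophoresis fluorescence; positive-direction curve fitting against DMSO.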

[14] = target: Hepatocyte nuclear factor 4-alpha (Homo sapiens) (UniProt P41235); experiment: ATG_HNF4a_TRANS: Attagene TRANS-FACTORIAL HepG2 Assay for human Hepatocyte Nuclear Factor 4 alpha (HNF4a) (AID 2282982; active = hit-call score of the fitted dose curve at least 0.9, where 1 is the maximum); conditions: HepG2 HNF4a transactivation reporter, mRNA readout
Sequence of Hepatocyte nuclear factor 4-alpha (Homo sapiens) (P41235 whole entry, looked up, the tested form may be a part): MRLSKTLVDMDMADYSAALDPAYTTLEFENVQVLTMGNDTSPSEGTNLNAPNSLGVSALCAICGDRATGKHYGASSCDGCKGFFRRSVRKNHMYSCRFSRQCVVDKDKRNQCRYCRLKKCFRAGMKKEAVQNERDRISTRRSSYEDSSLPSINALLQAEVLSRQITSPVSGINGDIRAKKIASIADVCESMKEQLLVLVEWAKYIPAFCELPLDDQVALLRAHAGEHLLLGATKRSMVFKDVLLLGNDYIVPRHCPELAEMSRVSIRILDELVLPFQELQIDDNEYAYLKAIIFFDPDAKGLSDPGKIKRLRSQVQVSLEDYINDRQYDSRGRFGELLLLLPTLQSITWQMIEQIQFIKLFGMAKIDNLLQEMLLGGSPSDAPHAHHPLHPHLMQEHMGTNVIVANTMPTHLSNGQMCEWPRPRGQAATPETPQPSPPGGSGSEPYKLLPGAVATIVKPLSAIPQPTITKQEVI
Method in brief: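 In this trans-factorial format, a chimeric HNF4a-GAL4 fusion drives a GAL4-UAS reporter in transfected HepG2 liver cells. After 24 h treatment, reporter mRNA induction is measured by RT-PCR with capillary electrophoresis, relative to DMSO.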

[15] = BSK_3C_uPAR: BioMAP Diversity Plus: 3C Assay for Urokinase-type plasminogen activator receptor (uPAR) Biomarker Activity (AID 2282998); conditions: BioMAP 3C HUVEC, uPAR biomarker ELISA; actives raise or lower the signal
Method in brief: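 HUVEC primary cells; 24 h post-dose; uPAR by ELISA; gain or loss of signal fitted bidirectionally vs DMSO baseline.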

[16] = BSK_4H_Eotaxin3: BioMAP Diversity Plus: 4H Assay for Eotaxin 3 Biomarker Activity (AID 2283000); conditions: primary human endothelial cells (HUVEC); actives raise or lower the signal
Method in brief: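 ELISA quantitation of CCL26 (Eotaxin-3) protein from chemically dosed human vascular endothelial cells at 24 h; increases and decreases both scored relative to DMSO-treated baseline.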

[17] = BSK_3C_TissueFactor: BioMAP Diversity Plus: 3C Assay for Tissue Factor Biomarker Activity (AID 2282997); conditions: BioMAP 3C HUVEC, tissue factor biomarker readout; actives raise or lower the signal
Method in brief: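 In this endothelial system, HUVEC are treated for 24 h and Tissue Factor is assessed by ELISA, normalised to DMSO.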

[18] = BSK_3C_VCAM1: BioMAP Diversity Plus: 3C Assay for Vascular cell adhesion molecule 1 (VCAM1) Biomarker Activity (AID 2282999); conditions: BioMAP 3C HUVEC, VCAM1 ELISA, cytokine-stimulated; actives raise or lower the signal
Method in brief: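 Vascular primary endothelium (human umbilical vein) was exposed to chemicals and assayed 24 h later. VCAM-1 levels came from ELISA, with DMSO serving as baseline for bidirectional fitting.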

Measured: AC50

COc1cc(C)cc(O)c1
inactive: [1] | [2] | [3] | [4] | [5] | [6] | [7] | [8] | [9] | [10]

COC(=O)Cc1cccc2ccccc12
inactive: [1] | [11] | [4] | [5] | [6] | [8] | [9] | [10] | [12]

Nc1cc(N)cc(C(=O)O)c1
inactive: [1] | [11] | [3] | [4] | [5] | [6] | [7] | [8] | [10]

COC(C)CCO (stereo unspecified)
inactive: [11] | [13] | [4] | [5] | [6] | [7] | [8]
active: [1] 27.7 µM | [9] 63.3 µM | [10] 151 µM | [12] 162 µM

CC(C)(CO)[N+](=O)[O-]
inactive: [1] | [14] | [3] | [13] | [4] | [5] | [6] | [7] | [9] | [10]

CC(C)CCCCCCCOC(=O)c1ccc(C(=O)OCCCCCCCC(C)C)c(C(=O)OCCCCCCCC(C)C)c1
not listed: [2] | [13] | [15] | [16] | [17] | [18]
inactive: all other assays above

CCn1c2ccccc2c2cc(N)ccc21
active: [9] 26.4 µM | [15] 1.82 µM
not listed: [2] | [14] | [17] | [18]
inactive: all other assays above

CC(C)=CCC/C(C)=C/COC=O
not listed: [2] | [7] | [15] | [16] | [17] | [18]
inactive: all other assays above

CCOC(=O)c1ccccc1OC
inactive: [1] | [11] | [3] | [5] | [6] | [8] | [9] | [10]

C[C@H]1C[C@@H]2[C@H]([C@@H](O)C[C@@]3(C)[C@H]2CC[C@]3(O)C(=O)CO)[C@@]2(C)C=CC(=O)C=C12
active: [9] 26.7 µM
not listed: [2] | [3] | [4] | [13] | [14]
inactive: all other assays above

Clc1nc(C(Cl)(Cl)Cl)c(Cl)c(Cl)c1Cl
active: [6] 52.4 µM
not listed: [2] | [9] | [15] | [16] | [17] | [18]
inactive: all other assays above

CC[Si](OC(C)=O)(OC(C)=O)OC(C)=O
not listed: [2] | [3] | [9] | [13] | [17] | [18]
inactive: all other assays above

C=C(C)C(=O)O[C@H]1C[C@@H]2CC[C@@]1(C)C2(C)C
active: [1] 27.5 µM | [9] 72.1 µM | [12] 145 µM | [15] 13.5 µM | [18] 26.6 µM | [16] 9.05 µM
not listed: [2] | [11] | [14] | [17]
inactive: all other assays above

CCCCCC(=O)OCCc1ccccc1
inactive: [1] | [11] | [3] | [5] | [6] | [7] | [9] | [10] | [12]

CC(C)(C)NC(N)=O
not listed: [2] | [3] | [14] | [15] | [16] | [17] | [18]
inactive: all other assays above

CC(C)C(C)(C)C(C)(C)C(C)(C)S
not listed: [2] | [3] | [15] | [16] | [17] | [18]
inactive: all other assays above

OCCCCCO
inactive: [1] | [11] | [3] | [4] | [5] | [6] | [9] | [10] | [12]

C=O
not listed: [2] | [11] | [12] | [15] | [16] | [17] | [18]
inactive: all other assays above

CC(C)(C)c1n[nH]c(=S)n(N)c1=O
inactive: [1] | [14] | [4] | [5] | [6] | [8] | [9] | [10] | [12]

CCCc1ccccc1O
not listed: [2] | [3] | [14] | [15] | [16] | [17] | [18]
inactive: all other assays above

C=C[C@@H](C)CCC=C(C)C
inactive: [1] | [11] | [3] | [13] | [4] | [5] | [8] | [9] | [10] | [12]

NC(=O)Nc1ccc(Cl)cc1
not listed: [2] | [11] | [13] | [15] | [16] | [17] | [18]
inactive: all other assays above

CC(C)[C@H]1CC[C@@H](C)CC1=O
not listed: [2] | [8] | [15] | [16] | [17] | [18]
inactive: all other assays above
